We go through 17 compounds from PubChem BioAssay.

The structures appear in SMILES notation. A number with no mark means an inactive call. Activity calls are given as the source filed them.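 How the source made its calls: active means inhibition at or above 50% relative to wild type and mutant plate controls; inactive means inhibition below 50%.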 Peptide text beside a SMILES is read from it. * marks the point of attachment. Cbz = O=C(OCc1ccccc1)*

This test is described as follows: inhibitors of Chlamydomonas gravitaxis, primary screen, whole organism, Chlamydomonas reinhardtii, WT vs cilia-less mutant, absorbance, 96-well (AID 463189).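 Further: 0% = wild type cc124 cells in DMSO and 100% = ciliumless bld1 mutant cells.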 As to conditions: OD600 absorbance, 2 days, at 10 µM, hits give high values.
`O=c1[nH]cc(F)c(=O)[nH]1`: the inhibition was 2.19%.

As for `C=CCN1CCc2c(cc(O)c(O)c2Cl)C(c2ccccc2)C1` (configuration not stated), the inhibition is -7.02%.

Regarding `CNc1ncnc2c1ncn2[C@@H]1O[C@H](CO)[C@H](O)C1O` (some centres not stated), the inhibition was 7.79%.

For the compound `CCOC(=O)C(C)(C)Oc1ccc(Cl)cc1`, the inhibition was -6.65%.

In the case of `CCN(CC)CCCC(C)Nc1ccnc2cc(Cl)ccc12` (configuration not stated), the inhibition was 0.95%.

On to `C[N+](C)(CCCCCC[N+](C)(C)CCCN1C(=O)c2cccc3cccc(c23)C1=O)CCCN1C(=O)c2cccc3cccc(c23)C1=O`, for which the inhibition was 101% (active).

For `C[N+](C)(C)CCOC(=O)CCC(=O)OCC[N+](C)(C)C`, the inhibition was -7.41%.

Take `S=C(Nc1ccccc1)Nc1nccs1`: the inhibition is 7.29%.

As to `O=C1c2c(O)ccc(O)c2C(=O)c2c(NCCNCCO)ccc(NCCNCCO)c21`, the inhibition is 28.8%.

Regarding `CC(N)=NCCC[C@H](N)C(=O)O`, the inhibition is 5.15%.

Regarding `CC(=O)CCCCn1c(=O)c2c(ncn2C)n(C)c1=O`, the inhibition is -0.901%.

In the case of `CC(=O)N1CCN(c2ccc(OC[C@H]3CO[C@](Cn4ccnc4)(c4ccc(Cl)cc4Cl)O3)cc2)CC1`, the inhibition was 74.8% (active).

Consider `COC(=O)C(C)(N)Cc1ccc(O)cc1` (configuration not stated), for which the inhibition was 9.13%.

For the compound `Nc1ccn([C@H]2CC[C@@H](CO)O2)c(=O)n1`, the inhibition was -7.35%.

As for `NCCCC(N)(C(=O)O)C(F)F` (configuration not stated), the inhibition was 3.03%.

As for `C1CCC(N=C(NC23CC4CC(CC(C4)C2)C3)N2CCOCC2)CC1`, the inhibition was 2.95%.

Take `CC(C)[C@H](NC(=O)OCc1ccccc1)C(=O)N[C@H](C=O)Cc1ccccc1` (Cbz-Val-Phe-aldehyde): the inhibition was 6.09%.
